PAFAH1B3 inh = PAFAH1B3 enzyme inhibitors, primary screen, biochemical, fluorescence polarization, human; Platelet-activating factor acetylhydrolase IB subunit alpha1 (Homo sapiens), Q15102; recombinant PAFAH1B3, FP-rhodamine probe; inhibition, % at 3.39 µM; 340,000 compounds, 0.28% hits;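 active = inhibition above the screen-wide average of all tested compounds plus 3 SD, cut at about 25% in these data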
Target sequence (Q15102 whole entry, looked up): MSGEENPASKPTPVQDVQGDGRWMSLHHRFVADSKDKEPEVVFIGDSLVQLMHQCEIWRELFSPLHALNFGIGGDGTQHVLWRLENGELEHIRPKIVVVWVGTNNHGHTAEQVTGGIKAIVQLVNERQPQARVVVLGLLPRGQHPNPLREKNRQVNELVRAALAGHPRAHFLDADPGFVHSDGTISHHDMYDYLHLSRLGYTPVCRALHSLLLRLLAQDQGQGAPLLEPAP
PAFAH1B2 FP inh = PAFAH1B2 enzyme inhibitors, primary screen, biochemical, fluorescence polarization, human; Platelet-activating factor acetylhydrolase IB subunit alpha2 (Homo sapiens), P68402; recombinant PAFAH1B2, FP-rhodamine activity probe; inhibition, % at 3.39 µM; 340,000 compounds, 1.2% hits;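 active = inhibition above the mean of all tested compounds plus 3 SD, cut at about 24% in these data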
Target sequence (P68402 whole entry, looked up): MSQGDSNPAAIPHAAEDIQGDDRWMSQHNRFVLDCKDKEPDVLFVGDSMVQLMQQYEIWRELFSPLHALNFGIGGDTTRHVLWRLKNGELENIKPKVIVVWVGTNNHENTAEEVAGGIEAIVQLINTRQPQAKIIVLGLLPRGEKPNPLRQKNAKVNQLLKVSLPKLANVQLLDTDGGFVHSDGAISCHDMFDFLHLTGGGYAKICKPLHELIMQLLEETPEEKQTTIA
pPAFAH FP inh = pPAFAH enzyme inhibitors, primary screen, biochemical, fluorescence polarization, human; Platelet-activating factor acetylhydrolase (Homo sapiens), Q13093; recombinant pPAFAH, FP-rhodamine probe fluorescence polarization; inhibition, % at 3.39 µM; 330,000 compounds, 1.5% hits; AID 463082, 2010;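 active = inhibition above the mean inhibition across the screen plus 3 SD, cut at about 25% in these data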;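 also: inhibitors block binding of the rhodamine activity-based probe so polarization drops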
Rin1-Abl PPI inh = inhibitors of Rin1-Abl protein binding, primary screen, biochemical, TR-FRET; Tyrosine-protein kinase ABL1 (Homo sapiens) + Ras and Rab interactor 1 (Homo sapiens), …; inhibition, % at 7.35 µM; 360,000 compounds, 0.4% hits; AID 588664, 2011; in the data active = inhibition above about 5%, passing the limit was not always enough
PAFAH2 inh = PAFAH2 enzyme inhibitors, primary screen, biochemical, fluorescence polarization, human | Platelet-activating factor acetylhydrolase 2, cytoplasmic (Homo sapiens), Q99487 | recombinant PAFAH2, FP-rhodamine activity probe | inhibition, % at 3.39 µM | 340,000 compounds, 0.99% hits | AID 492956, 2010;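 active = inhibition above the mean over all tested compounds plus 3 SD, cut at about 30% in these data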;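 also: inhibitors block probe labeling of enzyme so polarization drops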
E coli Lon inh = inhibitors of E. coli Lon protease, primary screen, biochemical, fluorescence polarization. purified E. coli Lon protease. inhibition, % at 7.94 µM. 360,000 compounds, 0.42% hits. AID 602123, 2011; in the data active = inhibition above about 13%, passing the limit was not always enough
A number is an active result; . = inactive; / = no result shown. An excerpt weighted towards active compounds, which were near 3.1% of everything screened.

SMILES	PAFAH1B3 inh	PAFAH1B2 FP inh	pPAFAH FP inh	Rin1-Abl PPI inh	PAFAH2 inh	E coli Lon inh
Nc1ccc2nc(-c3ccccc3)c(-c3ccccc3)nc2c1	.	.	27	.	.	.
O=C(NCCc1ccccc1)c1nnc(CS(=O)(=O)c2ccccc2)o1	.	.	28	.	.	.
Cc1cccc(C(=O)NCC(=O)NCC2COc3ccccc3O2)c1 (stereo unspecified)	.	.	.	.	.	.
O=C(NCCN1CCN(c2ccccc2)CC1)c1cccc(Cl)c1	.	.	.	.	.	.
CCN(CC)c1ccc2c(C)c(Cl)c(=O)oc2c1	.	.	.	.	.	.
Brc1ccc(CSc2nccn2-c2ccccc2)cc1	.	24	.	.	.	.
Cc1cccc(OCC(=O)NCCCNC(=O)c2ccc(C)nc2)c1	.	.	.	.	.	.
COc1cc(/C=C2/C(=O)c3cccc([N+](=O)[O-])c3C2=O)c(Br)cc1O	40	.	32	.	40	.
OC(c1cc(F)cc(Cl)c1)c1ncc(-c2cccc(C(F)(F)F)c2)[nH]1 (stereo unspecified)	/	/	/	.	/	.
Cc1nn(-c2ccc(C(=O)N3CCN(S(=O)(=O)c4ccccc4C(F)(F)F)CC3)cc2)c(C)c1Cl	.	.	.	.	.	.
Cc1cc(C)n(-c2ccc([N+](=O)[O-])cc2-c2nn[nH]n2)n1	.	.	.	.	.	.
O=C(OC1CCN(c2ccc([N+](=O)[O-])cc2)CC1)c1ccccc1	.	.	.	.	.	.
COc1ccc(CNCC(O)COc2ccc(C(C)(C)c3ccccc3)cc2)cc1 (stereo unspecified)	.	.	26	.	.	.
COC(=O)Nc1sc2c(c1C(N)=O)CCC(C)C2 (stereo unspecified)	.	.	.	.	.	.
COc1ccccc1N(CC(=O)NCCSCc1ccco1)S(=O)(=O)c1ccccc1	.	.	.	.	.	.
CCn1c(=O)c(=O)n(CC)c2cc(S(=O)(=O)Nc3ccc(C)cc3)ccc21	.	.	26	.	.	.
O=C(O)CN1C(=O)C2C3CC(C2C1=O)C1C(c2ccc(Cl)cc2)c2sc(=O)[nH]c2SC31 (stereo unspecified)	.	47	.	.	.	.
CC(=O)Nc1ccc(S(=O)(=O)c2ccc(C)cc2)cc1	.	25	.	.	.	.
Cc1ccc(C)c(N=Nc2ccc(O)c3ncccc23)c1	.	.	27	.	.	.
CCCCNC(=O)C1CCN(Cc2ccc(OCc3ccccc3)cc2)CC1	.	.	.	.	.	.
CN(C)c1ccc(O)c2c1CC1CC3C(N(C)C)C(=O)C(C(N)=O)=C(O)[C@@]3(O)C(=O)C1=C2O (stereo partly specified)	.	.	33	.	.	.
Cc1ccc(SCCNC(=O)c2ccccc2F)cc1	.	25	.	.	.	.
CCCCOC(=O)c1ccc(OC(=O)c2cccnc2)cc1	.	.	.	.	.	.
COc1ccc(C(=O)NCCSc2ccc(C)cc2)cc1	.	.	.	.	.	.
Cc1cc(C(=O)COC(=O)C2=NN(c3ccccc3)C(=O)CC2)c(C)n1CC(F)(F)F	.	.	.	.	.	.
SMILES	PAFAH1B3 inh	PAFAH1B2 FP inh	pPAFAH FP inh	Rin1-Abl PPI inh	PAFAH2 inh	E coli Lon inh
CCOC(=O)c1ccc(NC(=S)NNC(=O)c2cc(-c3cccnc3)nc3ccccc23)cc1	.	.	30	.	.	.
CC(=O)C[C@H](O)CC(=O)[C@H]1OC(=O)CCCCCCCCc2ccccc21	.	37	.	.	.	.
COc1cc(/C=N/N2CCN(c3ccc(Cl)cc3)CC2)cc(OC)c1OC(C)=O	.	25	.	.	.	.
O=C(CN1CCCc2ccccc21)Nc1cccc(S(=O)(=O)N2CCOCC2)c1	.	.	/	.	.	.
C=CCn1c(SCC#N)nc2c(c1=O)C(C)(C)Cc1ccccc1-2	.	25	.	.	.	.
COc1ccccc1CNC(=O)COC(=O)Cc1ccc(Cl)cc1	.	.	27	.	.	.
O=C(NCCc1nc2ccccc2[nH]1)c1cccc(Br)c1	.	.	.	.	.	.
CC(C)N(CC(O)COc1ccc(CC(N)=O)cc1)CC(O)COc1ccc(CC(N)=O)cc1 (stereo unspecified)	.	.	.	.	.	.
C#Cc1ccc([C@H]2C=C(C(=O)O)O[C@@H](OCCCCO)C2)cc1	.	.	.	.	.	.
Cc1cc(C)n(-c2ccc(C(=O)OCC(=O)Nc3ccccc3[N+](=O)[O-])cc2)n1	.	.	.	.	.	.
COc1ccc(NC(=O)COC(=O)Cc2ccc(Br)cc2)cc1	.	.	29	.	.	.
COc1cccc(/C=N/NC(=O)c2cc3c(OC)ccc(OC)c3[nH]2)c1O	40	29	.	.	.	.
FC(F)(F)c1ccc2c(c1)NCC1CCCN21 (stereo unspecified)	.	.	27	.	86	.
Cc1cc(C(=O)COC(=O)c2ccc[nH]c2=O)c(C)n1-c1ccccc1F	.	.	.	.	.	.
CCC1CCCCN1CCCNC(=O)CSc1nc2nc(C)c(Cc3ccc(C)cc3)c(C)n2n1 (stereo unspecified)	.	.	.	.	.	.
CCOC(=O)Cn1c(=O)oc2cc(S(=O)(=O)NCc3ccccn3)ccc21	.	.	.	.	.	26
CCn1c(SCC(=O)Nc2cccc(NC(C)=O)c2)nnc1-c1ccco1	.	.	.	.	.	.
O=S(=O)(Nc1cccnc1)c1ccc(Cl)c(C(F)(F)F)c1	.	25.8	.	.	.	.
Cc1[nH]c(=O)c(S(=O)(=O)c2ccccc2)c(C)c1Cl	.	.	.	.	.	.
Cc1ccc(N2CC(NS(=O)(=O)c3cccs3)CC2=O)cc1 (stereo unspecified)	.	.	.	.	.	.
COc1ccc(Br)cc1CN(C)CC(=O)NCc1ccc(F)cc1	.	.	.	.	.	.
O=C1C(=O)N(CNc2cccnc2)c2ccccc21	.	.	.	.	.	.
COc1ccc(C(NC(=O)c2cccnc2)c2cc(Cl)c3cccnc3c2O)cc1OC (stereo unspecified)	.	.	.	.	.	35.0
Cc1ccc(C(=O)N/N=C/c2cccnc2)cc1Cl	/	/	/	.	/	.
CC(=O)Nc1ccc(Cc2ccncc2)cc1	.	.	.	.	.	.
Cc1ccc(C2C(C#N)=C(N)Oc3cc(N)ccc32)cc1 (stereo unspecified)	.	.	27	.	.	.
CCOC(=O)N1CCN(C(=O)c2ccc3c(=O)n(CCC4=CCCCC4)c(=S)[nH]c3c2)CC1	.	25	.	.	.	.
O=C(COC(=O)c1cccnc1Cl)Nc1cc(S(=O)(=O)N2CCCCC2)ccc1Cl	.	.	.	.	.	.
COc1ccc(CN(C)CC(=O)Nc2sc3c(c2C#N)CCC3)c(OC)c1	.	24	.	.	.	.

Source: PubChem
